Data from PubChem BioAssay (NCI).
About 79,000 compounds went through this panel and 15% of them were active in at least one assay; those are over-represented in the sample as a whole. The source made the active and inactive calls. Cut-off read from the data, not from the text of the source: active = growth inhibition above about 70%; inactive = the rest.

Assays:
[1] = NCI Yeast Anticancer Drug Screen. Data for the wt1 strain (AID 149);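 note: 0% = growth of vehicle-treated wt1 cultures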; settings: S. cerevisiae wt1 strain (SPY 50644) growth inhibition, active compounds read high
How it was run: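 Each compound is tested on wt1 yeast and the loss of growth versus vehicle gives the inhibition value.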

[2] = NCI Yeast Anticancer Drug Screen. Data for the rad50EPP+ strain (AID 151);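 note: 0% = growth of vehicle-treated control cultures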; settings: S. cerevisiae rad50 mutant strain, active compounds read high
How it was run: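 Strain rad50EPP+; compound exposure; % growth inhibition vs vehicle.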

[3] = NCI Yeast Anticancer Drug Screen. Data for the mgt1 strain (AID 153); settings: S. cerevisiae mgt1 mutant growth inhibition, active compounds read high
How it was run: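 Read-out: yeast growth inhibition vs vehicle control. Strain mgt1, drawn from a panel altered in DNA damage repair or cell cycle control.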

[4] = NCI Yeast Anticancer Drug Screen. Data for the rad50 strain (AID 155);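 note: 0% = growth of vehicle-only cultures of the same strain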; settings: S. cerevisiae rad50 strain growth inhibition, active compounds read high
How it was run: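 Vehicle-treated cultures provide the reference for the growth inhibition reported for compound-exposed, repair-deficient yeast.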

[5] = NCI Yeast Anticancer Drug Screen. Data for the mec2-1 strain (AID 157); settings: S. cerevisiae mec2-1 strain, active compounds read high
How it was run: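 Cells of the genetically defined mec2-1 yeast strain are incubated with test compound. Inhibition of growth is calculated against vehicle-treated controls.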

[6] = NCI Yeast Anticancer Drug Screen. Data for the rad14 strain (AID 159);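 note: 0% = growth of vehicle-treated control cultures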; settings: S. cerevisiae rad14 strain growth inhibition, active compounds read high
How it was run: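 Inhibition of growth is reported for a repair-deficient yeast mutant following compound treatment, calculated relative to cultures that received vehicle.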

[7] = NCI Yeast Anticancer Drug Screen. Data for the sgs1 mgt1 strain (AID 161);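 note: 0% = growth of cultures given vehicle only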; settings: S. cerevisiae sgs1 mgt1 strain, active compounds read high
How it was run: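 Inhibition of yeast growth, normalised to vehicle-treated controls, is reported for a strain bearing genetic alterations in DNA damage repair.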

[8] = NCI Yeast Anticancer Drug Screen. Data for the CLN2oe strain (AID 163);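 note: 0% = growth of vehicle-only control cultures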; settings: S. cerevisiae CLN2oe strain, active compounds read high
How it was run: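 Strain altered in cell-cycle control, incubated with compound; growth compared to solvent-treated controls.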

[9] = NCI Yeast Anticancer Drug Screen. Data for the cln2 rad14 strain (AID 165);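 note: 0% = growth equal to vehicle treated cultures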; settings: S. cerevisiae cln2 rad14 strain, active compounds read high
How it was run: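 The screen exposed genetically defined yeast (cln2 rad14) to test compounds and scored growth inhibition relative to vehicle-treated controls.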

[10] = NCI Yeast Anticancer Drug Screen. Data for the bub3 strain (AID 167); settings: S. cerevisiae bub3 mutant strain, active compounds read high
How it was run: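 Mutant yeast screening strain plus compound; vehicle-treated cultures serve as the 0% inhibition reference.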

[11] = NCI Yeast Anticancer Drug Screen. Data for the wt2 strain (AID 169); settings: S. cerevisiae wt2 strain growth inhibition, active compounds read high
How it was run: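 Steps: yeast strain treated with compound; growth recorded; inhibition calculated relative to cultures given vehicle alone.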

[12] = NCI Yeast Anticancer Drug Screen. Data for the mlh1 strain (AID 171);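 note: 0% = growth of vehicle-treated control cultures of the same strain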; settings: S. cerevisiae mlh1 strain growth inhibition, active compounds read high
How it was run: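 Yeast screen: mutant strain plus compound, growth scored against vehicle control wells.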

[13] = NCI Yeast Anticancer Drug Screen. Data for the sgs1 strain (AID 173);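 note: 0% = growth of vehicle-only control cultures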; settings: S. cerevisiae sgs1 mutant, active compounds read high
How it was run: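 Inhibition of yeast growth served as the measure. The mutant strain was treated with each compound, and growth was normalised to cultures receiving vehicle alone.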

[14] = NCI Yeast Anticancer Drug Screen. Data for the mlh1 rad18 strain (AID 175); settings: S. cerevisiae mlh1 rad18 strain growth inhibition, active compounds read high
How it was run: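 Compound-treated yeast growth, normalised to vehicle controls. Strain bears defined DNA repair mutations.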

[15] = NCI Yeast Anticancer Drug Screen. Data for the rad18 strain (AID 177); settings: S. cerevisiae rad18 mutant growth inhibition, active compounds read high
How it was run: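 Inhibition values reflect reduced yeast growth compared with vehicle-treated controls, using a strain engineered with a DNA damage repair defect.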

[16] = at 5.0 µM (retest, dose inferred, filed as 0.5)
[17] = at 50.0 µM (retest, dose inferred, filed as 5.0)

Measured: growth inhibition

OC1C#CCSCC#C/C=C\1 (stereo unspecified)
inactive: [1]; at 1.2 µM 9% | [1]; at 3.7 µM 3% | [1]; at 11.0 µM 14% | [1]; at 33.0 µM 55% | [2]; at 1.2 µM -22% | [2]; at 3.7 µM 15% | [2]; at 11.0 µM 13% | [2]; at 33.0 µM 23% | [3]; at 1.2 µM 9% | [3]; at 3.7 µM 2% | [3]; at 11.0 µM 14% | [3]; at 33.0 µM 43% | [4]; at 1.2 µM -24% | [4]; at 3.7 µM -17% | [4]; [16] 53% | [4]; at 11.0 µM 34% | [4]; at 33.0 µM 65% | [5]; at 1.2 µM 1% | [5]; at 3.7 µM 18% | [5]; [16] 62% | [5]; at 11.0 µM 14% | [5]; at 33.0 µM 54% | [6]; at 1.2 µM 4% | [6]; at 3.7 µM 6% | [6]; at 11.0 µM 12% | [6]; at 33.0 µM 51% | [7]; [16] -4% | [8]; at 1.2 µM -22% | [8]; at 3.7 µM 3% | [8]; at 11.0 µM -15% | [8]; at 33.0 µM -3% | [9]; [16] 60% | [9]; at 50.0 µM 52% | [10]; at 1.2 µM -8% | [10]; at 3.7 µM -16% | [10]; [16] 16% | [10]; at 11.0 µM 17% | [10]; at 33.0 µM -10% | [11]; at 1.2 µM -21% | [11]; at 3.7 µM -17% | [11]; at 11.0 µM 6% | [11]; at 33.0 µM -9% | [12]; at 1.2 µM -1% | [12]; at 3.7 µM 4% | [12]; at 11.0 µM 15% | [12]; at 33.0 µM 46% | [13]; at 1.2 µM 20% | [13]; at 3.7 µM 11% | [13]; at 11.0 µM 27% | [13]; at 33.0 µM 67% | [14]; [16] 62%
active: [1]; at 100.0 µM 97% | [2]; at 100.0 µM 86% | [3]; at 100.0 µM 95% | [4]; [17] 100% | [4]; at 50.0 µM 81.3% | [4]; at 100.0 µM 97% | [5]; [17] 100% | [5]; at 50.0 µM 78.4% | [5]; at 100.0 µM 97% | [6]; at 100.0 µM 98% | [7]; [17] 96% | [7]; at 50.0 µM 70.4% | [8]; at 100.0 µM 77% | [9]; [17] 93% | [10]; [17] 97% | [10]; at 50.0 µM 84.2% | [10]; at 100.0 µM 96% | [11]; at 100.0 µM 95% | [12]; at 100.0 µM 96% | [13]; at 100.0 µM 97% | [14]; [17] 100% | [14]; at 50.0 µM 79.2%

CCOC(=O)/C(O)=C(/C=N/C(=S)Nc1c(CC)cccc1CC)C(=O)OCC
inactive: [1]; at 1.2 µM -31% | [1]; at 3.7 µM -7% | [1]; at 11.0 µM 2% | [1]; at 33.0 µM 21% | [1]; at 100.0 µM 33% | [2]; at 1.2 µM -3% | [2]; at 3.7 µM -1% | [2]; at 11.0 µM -5% | [2]; at 33.0 µM -3% | [2]; at 100.0 µM -7% | [3]; at 1.2 µM -7% | [3]; at 3.7 µM -6% | [3]; at 11.0 µM 0% | [3]; at 33.0 µM 20% | [3]; at 100.0 µM 35% | [4]; at 1.2 µM -6% | [4]; at 3.7 µM -3% | [4]; [16] 7% | [4]; at 11.0 µM 11% | [4]; at 33.0 µM 36% | [4]; [17] 65% | [4]; at 50.0 µM 65.3% | [4]; at 100.0 µM 47% | [5]; at 1.2 µM -10% | [5]; at 3.7 µM -5% | [5]; [16] 3% | [5]; at 11.0 µM 10% | [5]; at 33.0 µM 27% | [5]; [17] 34% | [5]; at 50.0 µM 24.6% | [5]; at 100.0 µM 36% | [6]; at 1.2 µM -7% | [6]; at 3.7 µM -7% | [6]; at 11.0 µM -2% | [6]; at 33.0 µM 20% | [6]; at 100.0 µM 38% | [7]; [16] -4% | [7]; [17] 10% | [7]; at 50.0 µM 51.3% | [8]; at 1.2 µM -16% | [8]; at 3.7 µM -23% | [8]; at 11.0 µM -19% | [8]; at 33.0 µM -1% | [8]; at 100.0 µM 29% | [9]; [16] -1% | [9]; [17] 25% | [9]; at 50.0 µM 35.2% | [10]; at 1.2 µM -9% | [10]; at 3.7 µM -10% | [10]; [16] -20% | [10]; at 11.0 µM -5% | [10]; at 33.0 µM 12% | [10]; [17] 49% | [10]; at 50.0 µM 67% | [10]; at 100.0 µM 31% | [11]; at 1.2 µM -7% | [11]; at 3.7 µM -6% | [11]; at 11.0 µM -1% | [11]; at 33.0 µM 23% | [11]; at 100.0 µM 40% | [12]; at 1.2 µM -6% | [12]; at 3.7 µM -4% | [12]; at 11.0 µM 6% | [12]; at 33.0 µM 28% | [12]; at 100.0 µM 45% | [13]; at 1.2 µM -8% | [13]; at 3.7 µM 3% | [13]; at 11.0 µM 17% | [13]; at 33.0 µM 42% | [13]; at 100.0 µM 53% | [14]; [16] -8% | [14]; [17] 36% | [14]; at 50.0 µM 59.9% | [15]; at 1.2 µM -4% | [15]; at 3.7 µM -8% | [15]; at 11.0 µM 8% | [15]; at 33.0 µM 46% | [15]; at 100.0 µM 62%
